High-throughput results: PubChem BioAssay, National Center for Advancing Translational Sciences (NCATS)
An excerpt weighted towards active compounds, which were near 2.4% of everything screened.
Pol iota inh – inhibitors of human DNA polymerase iota. Potency, µM (doses to about 115 µM), inactives show at the top dose activity, negative = inhibition, hits mostly inhibitors. Pol iota fluorescent replication assay, 10 min. hit rate 1% among 390,000
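Fluorescent replication assay read twice, at 0 min and 10 min after adding 50 nM (final) substrate. Enzyme (10 nM) and compounds were first incubated 15 min at room temperature; enzyme-free buffer wells were negative controls.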
Pol beta inh – blocks human DNA polymerase beta activity; P06746; Pol beta primer extension/strand displacement, fluorescence kinetic; Potency, µM (highest dose often 114 µM), inactives show at the highest dose activity change, negative = inhibition, actives largely listed as inhibitors; hit rate 1.3% among 340,000; AID 485314; also: % is scaled to controls: 0 for no effect and ±100 for the full control effect
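Values derive from four-parameter Hill fits of normalized kinetic data: reads at 0 and 10 min following addition of 50 nM substrate to 10 nM Pol beta preincubated 15 min with compound.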
WRN helicase inh – inhibitors of human WRN helicase; Q14191; WRN helicase unwinding, fluorescent forked duplex, kinetic; Potency, µM (series often up to 114 µM), for the others: top-dose activity change, negative = inhibition, usual class: inhibitors; hit rate 0.46% among 360,000; also: % is scaled to controls: 0 for no effect and ±100 for the full control effect; nearly all actives have a fitted effect of over 55% in size
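Enzyme (20 nM final) and test compound sit together 15 min at room temperature before substrate addition. Substrate is a single-forked duplex oligonucleotide (100 nM) labelled with fluorophore and quencher, with 2 mM ATP; helicase unwinding raises red fluorescence, read kinetically.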
FEN1 inhibitor – human FEN1 inhibition. Potency, µM (top dose mostly 114 µM), for the others: at the highest dose activity change, negative = inhibition, usual class: inhibitors. Recombinant FEN1 flap cleavage, fluorescence, 15 min. P39748. hit rate 0.35% among 390,000. AID 588795; also: % is scaled to controls: 0 for no effect and ±100 for the full control effect; nearly all actives have a fitted effect of over 65% in size
Target sequence (P39748 whole entry, looked up): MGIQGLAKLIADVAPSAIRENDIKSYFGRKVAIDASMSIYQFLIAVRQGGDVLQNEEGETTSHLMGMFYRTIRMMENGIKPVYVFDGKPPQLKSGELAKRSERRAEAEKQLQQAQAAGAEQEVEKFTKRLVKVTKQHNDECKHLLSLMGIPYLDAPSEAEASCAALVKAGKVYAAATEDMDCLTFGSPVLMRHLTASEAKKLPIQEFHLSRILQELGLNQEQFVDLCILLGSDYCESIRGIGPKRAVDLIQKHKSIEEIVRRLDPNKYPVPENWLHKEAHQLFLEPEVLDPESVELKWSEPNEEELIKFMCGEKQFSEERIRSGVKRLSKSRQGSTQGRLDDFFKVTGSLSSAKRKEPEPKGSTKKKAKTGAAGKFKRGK
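Quantitative HTS format: each compound was titrated, incubated with 10 nM nuclease for 15 min at room temperature, then challenged with flap substrate at 50 nM final. Signal change over 15 min gave concentration–effect curves.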
Pol eta inh – DNA polymerase eta (human) inhibition; Q9Y253; recombinant Pol eta, fluorescent DNA replication assay; Potency, µM (highest dose often 114 µM), without a hit: at the top dose activity change, negative = inhibition, usual class: inhibitors; hit rate 1.2% among 390,000; AID 588591; also: % is scaled to controls: 0 for no effect and ±100 for the full control effect
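Fluorescent replication assay: 50 nM final substrate added after a 15 min room-temperature compound preincubation with 10 nM enzyme. Signal taken at 0 min and again at 10 min.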
POLK inh – blocks human DNA polymerase kappa activity. purified Pol kappa, fluorescent DNA synthesis assay, 10 min. Potency, µM (highest dose often 107 µM), without a hit: at the top dose activity, negative = inhibition, usual class: inhibitors. hit rate 0.53% among 400,000. AID 588579; also: % is scaled to controls: 0 for no effect and ±100 for the full control effect
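Activity was followed as the change in fluorescence between reads at 0 and 10 min after starting the reaction with 50 nM substrate. Beforehand, 10 nM polymerase had been preincubated with compound for 15 min at room temperature.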
* marks the source's active call; other numbers are inactive results; u = inconclusive; x = no result shown; [ ] = remark or other dose. Calls follow the shape of the dose curve; as a rule, active = well fitted curve in the direction sought with a large enough effect; inconclusive = small, poorly fitted or top-dose-only effect, or another doubt; inactive = no such curve, though single readings can be large; an effect the other way counts as inactive or inconclusive. Potency is read from the fitted curve at half-maximal effect.

SMILES	Pol iota inh	Pol beta inh	WRN helicase inh	FEN1 inhibitor	Pol eta inh	POLK inh
CC(=O)NCCNc1nc(-c2ccccc2C(F)(F)F)nc2ccccc12	x	x	x	x	x	-2.7%[60.1 µM]
Cc1ccc(C)c(NC(=O)CSc2nc(-c3ccccc3)c(C#N)c(=O)[nH]2)c1	u	56.2µM*	x	9.4%	-1.6%	-7.0%
CCOC(=O)C1OC1C(=O)NC(CC(C)C)C(=O)NCCC(C)C (configuration not stated)	x	x	x	x	x	2.6%[19.4 µM]
O=C(Nc1ccccc1-c1ccccc1)C1CCCCC1	89.1µM*	28.5%	-2.6%	9.4%	-10.4%	-8.7%
O=c1c2ccccc2oc2cc(O)c(C3COCC(CO)C(O)C(O)C3O)c(O)c12 (configuration not stated)	x	x	x	x	x	2.51µM*
Cc1cc(C)c2c(=O)n(CC(=O)Nc3ccc(Cl)cc3)sc2n1	-12.2%	-12.1%	0.5%	u	-6.6%	-5.2%
Cc1nnc(N/N=C/c2ccc([N+](=O)[O-])cc2)n1N	u	0.1%	-1.8%[11.6 µM]	-2.1%	-5.4%	-11.3%
O=C(CCS(=O)(=O)c1ccccc1)Nc1ccc2c(c1)OCO2	u	11.2µM*	-5.6%	2.3%	-7.7%	u
O=C(CSc1nc2[nH]c(=O)cc(O)c2s1)Nc1nccs1	-11.9%	x	-5.6%	1.4%	u	-2.1%
COc1ccc(S(=O)(=O)/N=C2/NC(=O)/C(=C/c3ccco3)S2)cc1	u	31.6µM*	u	-7.6%	17.8µM*	-10.5%
Cc1ccc2c(C)ccnc2c1	23.2%	x	x	-3.9%	x	-13.7%
COC(=O)CCCC1=CC2=CC(=O)C(C)(OC(=O)c3cccs3)C(=O)C2=CN1Cc1ccco1 (configuration not stated)	u	50.1µM*	-19.1%[57.1 µM]	-0.8%	u	u
c1cc2c3c(c1)CCC[N+]3(C1CCCCC1)CCC2	26.6%	x	x	-1.0%	x	-14.3%
Cc1ccc2nc(-c3ccc(NC(=O)CSCC(=O)O)cc3)sc2c1	1.9%	-15.5%	-2.7%	-8.5%	1.5%	-19.4%
Cc1nnc2ccc(-c3cccc(NC(=O)Cc4cccs4)c3)nn12	35.5µM*	12.6µM*	-3.3%[11.6 µM]	-3.7%	u	u
CN1C(=O)/C(=C/c2ccc(-c3ccccc3[N+](=O)[O-])o2)SC1=Nc1ccc(Cl)c(C(=O)O)c1	u	14.1µM*	56.2µM*	44.7µM*	20µM*	u
Nc1cccc(-c2nc3ccccc3[nH]2)c1	-11.2%	-9.3%	-4.8%	-15.7%	-13.3%	-9.5%
N=C1S/C(=C\c2ccco2)C(=O)N1c1nccs1	u	u	-7.2%[11.6 µM]	-25.1%	u	-36.2%
COC(=O)/C(C(C)=O)=C(\C=C\N(C)C)N(C)C	23.6%	17.4%	-7.9%	-0.1%	-8.3%	-3.1%
Cc1ccc2c(C(=O)CCl)c(C)[nH]c2c1	10µM*	7.9%	-13.5%	-5.0%	u	-8.5%
COc1ccc(CCn2c(=S)[nH]c3cc(C(=O)NCc4ccco4)ccc3c2=O)cc1OC	3.3%	22.4µM*	-16.1%	1.8%	u	-12.4%
N#Cc1c(-c2ccccc2)cc(-c2ccco2)c(C#N)c1N	x	39.8µM*	x	x	x	x
O=C(CSc1nnc(NC(=O)C2CC(=O)N(c3ccccc3)C2)s1)NCc1ccco1 (configuration not stated)	50.1µM*	89.1µM*	-21.5%	-12.5%	u	u
O=c1c2oc3ccccc3c2n(Cc2cccc(C(F)(F)F)c2)c(=O)n1Cc1ccc2c(c1)OCO2	50.8%	-0.2%	x	8.0%	-19.4%	4.3%
CC1(C)CC(=O)c2c(oc3ccc(NS(=O)(=O)c4cccc5cccnc45)cc23)C1	-13.2%	-0.3%	-4.3%	1.5%	-11.7%	-6.9%
O=C(Cc1ccc(S(=O)(=O)N2CCCC2)s1)N1CCOCC1	u	44.7µM*	-7.5%[57.1 µM]	-2.2%	u	-13.4%
O=[N+]([O-])c1cccc2c[nH]nc12	x	x	x	x	x	12.6µM*
Cc1ccc(NS(=O)(=O)c2cccc(C(=O)OCC(=O)NCc3ccco3)c2)cc1	u	-12.9%	-0.5%[11.6 µM]	-6.5%	u	u
